Structures are written as SMILES. Values without a mark were called inactive. Records with an inconclusive call do not appear. Calls of active or inactive are those of the source. Unless noted, calls come from the whole dose curve; as a rule, active = well fitted curve in either direction with a large enough effect (not every such curve was filed as active); inconclusive = small, poorly fitted or top-dose-only effect, or another doubt; inactive = flat fitted curve, though single readings scatter.

In assay [1] the target is Lysosomal acid glucosylceramidase (Homo sapiens) (UniProt P04062). The experiment in a line: Glucocerebrosidase-p2 (AID 348; in the data active = potency below about 10 µM; note: potency is the fitted concentration of half-maximal effect). Particulars: purified GBA, blue fluorogenic substrate, 40 min. Put shortly:
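Normal human glucocerebrosidase (0.2 nM) with blue fluorogenic substrate (80 uM final) in citrate/phosphate pH 5.9 with 10mM sodium taurocholate, 0.01% tween-20; 40 min RT, NaOH/glycine stop; fluorescence Ex 365/Em 440; AC50 from a titration from 0.6 nM upwards.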

Assay [2] can be described thus: AP1 Signaling Pathway (AID 357).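 Note: ME-180 reporter cells stimulated with EGF at its EC50 level; % is set by controls: 0 for no effect and ±100 for the full control effect.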 Particulars: ME-180 AP-1-bla reporter, EGF-induced, beta-lactamase ratio, 5 h; at 7.69 µM (top of the series) unless noted. Put shortly:
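Beta-lactamase reporter under AP-1 response element, ME-180 background. Stimulus: EC50 EGF. Compound exposure 5 h, 37 °C. Detection: CCF4, 2.5 h RT, 460/530 nm. Values: AC50 from titration.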

The target in assay [3] is Cytochrome P450 1A2 (Homo sapiens) (UniProt P05177). The experiment in a line: p450-cyp1a2 (AID 410; calls by dose curve; note: potency is the fitted concentration of half-maximal effect;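 for activity change, negative = inhibition: -100% = full effect of reference inhibitor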). Particulars: recombinant CYP1A2, luciferin-ME demethylation, luminescence; series mostly up to 11.4 µM. In outline:
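Read-out is luminescence from luciferin produced by CYP1A2 demethylation of Luciferin-ME (100uM, at Km). Detection reagent stopped the 60 min NADPH-dependent reaction; signals were normalized to 57 uM furafylline.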

Assay [4] can be described thus: Stat Signaling Pathway (AID 446).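 Note: ME-180 cervical cancer cells given 40 pM IL-6 alongside compound; SIE-controlled beta-lactamase reporter measured as 460/530 nm FRET emission ratio; % is set by controls: 0 for no effect and ±100 for the full control effect.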 Particulars: ME-180 (cervical carcinoma) SIE beta-lactamase reporter, IL-6 stimulated, 5 h; at 7.69 µM (top of the series) unless noted. In outline:
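Overnight-plated ME-180 cells bearing a STAT Inducible Element beta-lactamase reporter; 5 h co-exposure to compound and 40 pM IL-6; values normalized to 300 pM IL-6 and 125 nM JAK inhibitor controls.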

In assay [5] the target is Glucocorticoid receptor (Homo sapiens) (UniProt P04150). The experiment in a line: GR-GFP Redistribution (AID 450;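 active = compounds whose dose series gives a full or clear partial fitted curve of increased nuclear translocation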; note: potency is the fitted concentration of half-maximal effect). Particulars: U2OS GR-GFP nuclear translocation, laser cytometry, 2 h.
Sequence of Glucocorticoid receptor (Homo sapiens) (P04150 whole entry, looked up, the tested form may be a part): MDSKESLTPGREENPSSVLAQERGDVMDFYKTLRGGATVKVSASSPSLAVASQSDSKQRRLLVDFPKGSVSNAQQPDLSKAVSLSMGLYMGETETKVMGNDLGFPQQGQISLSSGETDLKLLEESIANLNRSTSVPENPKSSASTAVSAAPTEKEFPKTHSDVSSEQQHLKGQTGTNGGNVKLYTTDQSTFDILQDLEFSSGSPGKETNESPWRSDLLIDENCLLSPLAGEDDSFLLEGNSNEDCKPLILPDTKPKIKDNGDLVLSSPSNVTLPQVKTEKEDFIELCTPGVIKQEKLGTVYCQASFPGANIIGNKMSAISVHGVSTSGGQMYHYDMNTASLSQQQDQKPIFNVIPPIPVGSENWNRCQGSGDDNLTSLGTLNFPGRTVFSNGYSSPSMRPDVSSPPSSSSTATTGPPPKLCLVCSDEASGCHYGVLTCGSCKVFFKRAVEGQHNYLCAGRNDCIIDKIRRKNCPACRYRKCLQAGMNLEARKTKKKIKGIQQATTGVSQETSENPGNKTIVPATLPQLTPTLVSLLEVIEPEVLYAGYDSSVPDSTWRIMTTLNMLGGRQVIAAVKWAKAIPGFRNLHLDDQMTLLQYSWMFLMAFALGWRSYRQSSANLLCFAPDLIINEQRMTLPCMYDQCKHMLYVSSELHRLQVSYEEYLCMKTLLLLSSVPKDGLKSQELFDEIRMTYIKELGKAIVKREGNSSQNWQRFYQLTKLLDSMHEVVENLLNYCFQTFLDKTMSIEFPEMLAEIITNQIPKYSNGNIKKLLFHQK
For assay [6] the target is unchanged. The experiment in a line: GR-EFC Redistribution (AID 451; calls by dose curve; note: potency is the fitted concentration of half-maximal effect). Particulars: CHO-K1 GR-EFC translocation, beta-gal luminescence, 2 h. Put shortly: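 CHO-K1 cells stably expressing nuclear-localized β-gal enzyme acceptor and GR fused C-terminally to the enzyme donor fragment; ligand-driven nuclear translocation restores β-gal by complementation. Compounds titrated up to 46 uM final, 2 h at 37 °C; luminescence read.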

Assay [7] addresses Mitogen-activated protein kinase 10 (Mus musculus) (UniProt Q61831). The experiment in a line: JNK3 AlphaScreen Assay (AID 530).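 Note: kinase came from lysate of stimulated human HepG2 cells; % is set by controls: 0 for no effect and ±100 for the full control effect.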 Particulars: JNK3 lysate, c-Jun phosphorylation; series mostly up to 11.4 µM. Put shortly: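 Biotinylated GST-cJun(1-79) served as substrate for JNK3 in HepG2 lysates stimulated with IL-1beta and TNF-alpha. ATP was 10 uM final, pH 7.6. Ser73 phosphorylation was quantified by AlphaScreen (680 nm excitation).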
(Alpha assays give light when donor and acceptor beads are brought close together.)

Assay [8] deals with 3',5'-cyclic-AMP phosphodiesterase 4B (Homo sapiens) (UniProt Q07343). The experiment in a line: qHTS Assay for Inhibitors of PDE-IV (AID 607; active = well fitted activation curve with a large enough effect in the main read-out, with a control signal flat, not every such curve was filed as active; note: % of control where 0% means no effect). Particulars: HEK293 ACTOne CNG channel cells, membrane potential fluorescence; series mostly up to 22.9 µM. In outline: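 Live HEK293 cells with a modified cyclic nucleotide-gated (CNG) channel report intracellular cAMP via membrane-potential dye fluorescence (ex 535/em 590 nm). Endogenous PDE-IV was targeted. Compounds were tested at up to 22.9 uM final; RO 20-1724 100 uM served as control.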
Sequence of 3',5'-cyclic-AMP phosphodiesterase 4B (Homo sapiens) (Q07343 whole entry, looked up): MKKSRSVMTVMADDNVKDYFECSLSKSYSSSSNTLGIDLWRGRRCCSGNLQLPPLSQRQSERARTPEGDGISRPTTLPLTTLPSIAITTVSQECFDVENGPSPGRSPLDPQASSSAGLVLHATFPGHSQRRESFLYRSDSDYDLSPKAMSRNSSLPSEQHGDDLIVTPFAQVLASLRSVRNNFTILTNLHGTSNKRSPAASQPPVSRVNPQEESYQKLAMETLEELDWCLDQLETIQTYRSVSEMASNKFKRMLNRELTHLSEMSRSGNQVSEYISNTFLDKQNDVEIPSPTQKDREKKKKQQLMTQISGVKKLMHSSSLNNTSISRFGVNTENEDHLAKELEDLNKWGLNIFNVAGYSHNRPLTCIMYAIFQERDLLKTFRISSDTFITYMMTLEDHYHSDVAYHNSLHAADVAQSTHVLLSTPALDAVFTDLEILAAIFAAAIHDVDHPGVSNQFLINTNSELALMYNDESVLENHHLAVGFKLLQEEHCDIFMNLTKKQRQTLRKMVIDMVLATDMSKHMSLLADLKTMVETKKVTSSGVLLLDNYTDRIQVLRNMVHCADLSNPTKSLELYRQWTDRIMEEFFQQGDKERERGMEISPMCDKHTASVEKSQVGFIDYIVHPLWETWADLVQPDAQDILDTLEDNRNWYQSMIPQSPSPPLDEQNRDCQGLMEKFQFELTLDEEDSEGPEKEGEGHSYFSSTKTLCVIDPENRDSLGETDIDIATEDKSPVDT

The target of assay [9] is Cytochrome P450 2D6 (Homo sapiens) (UniProt P10635). The experiment in a line: qHTS Assay for Inhibitors and Substrates of Cytochrome P450 2D6 (AID 891; active = well fitted curve in the direction sought with a large enough effect; an effect the other way counts as inactive or inconclusive; note: potency is the fitted concentration of half-maximal effect; nearly all actives have a fitted effect of over 60% in size). Particulars: recombinant CYP2D6, luciferin-ME EGE luminescence; series mostly up to 11.4 µM. Put shortly:
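Luminescent read-out of luciferin formed by 5 nM human CYP2D6 demethylating 30 uM Luciferin-ME EGE (Km level) over 60 min at room temperature after NADPH regeneration addition. Data normalized to full inhibition by 1.43 uM quinidine.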

Assay [10] addresses Cytochrome P450 2C19 (Homo sapiens) (UniProt P33261). The experiment in a line: qHTS Assay for Inhibitors and Substrates of Cytochrome P450 2C19 (AID 899; active = well fitted curve in the direction sought with a large enough effect; an effect the other way counts as inactive or inconclusive; note: potency is the fitted concentration of half-maximal effect; nearly all actives have a fitted effect of over 60% in size). Particulars: recombinant CYP2C19, luciferin-H EGE luminescence; series mostly up to 11.4 µM. In outline: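 In 50mM KPO4, the reaction held 5nM enzyme and KM-level (10uM) Luciferin-H EGE; it ran 60 min at 37C after NADPH regeneration and a 10 min compound preincubation. Luminescence values were scaled to 57uM ketoconazole as complete inhibition.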
(In general: qHTS replaces the single test concentration by a dilution series.)

Assay [11] is described as follows: NFAT Signaling Pathway (AID 444).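 Note: carbachol stimulus at about its EC50 of 1 µM final; % is set by controls: 0 for no effect and ±100 for the full control effect.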 Particulars: Jurkat NFAT-bla M1, carbachol, beta-lactamase ratio, 5 h; at 7.69 µM (top of the series) unless noted. Put shortly:
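Jurkat cells carrying an NFAT-driven β-lactamase reporter and co-transfected muscarinic M1 receptor were treated with compound plus carbachol (1 uM final, an EC50 level) for 5 h at 37 °C. CCF4 loading followed for 1 h at RT; 460/530 nm ratio gave %activity.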

Assay [12] has as its target ATP-dependent 6-phosphofructokinase (Trypanosoma brucei brucei) (UniProt O15648). The experiment in a line: qHTS Assay to Find Inhibitors of T. brucei phosphofructokinase: hit validation (AID 492961; active = well fitted curve in the direction sought with a large enough effect; an effect the other way counts as inactive or inconclusive). Particulars: T. brucei PFK, ADP-Glo luminescence; series mostly up to 51.4 µM. Put shortly:
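Reaction: 0.1 M triethanolamine pH 8.0, 5 mM MgCl2, F6P 0.5 mM, ATP 0.1 mM, PFK 1.25 nM, 45 min RT. Read-out: ADP-Glo luminescence. Analysis: concentration-response fits, classed by r2 and efficacy.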

Assay [13] is described as follows: qHTS profiling for inhibitors of Plasmodium falciparum proliferation (AID 504749; active = well fitted curve in the direction sought with a large enough effect; an effect the other way counts as inactive or inconclusive;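 note: 0% = DMSO vehicle and full inhibition = artemisinin control; nearly all actives have a fitted effect of over 60% in size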). Particulars: P. falciparum in erythrocytes, SYBR Green DNA, 72 h, at 28.7 µM (top of the series). Put shortly:
(§1)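 Fluorescence of SYBR Green-bound parasite DNA, read at 485/535 nm, served as the growth measure. Infected erythrocytes were cultured with compound 72 h; artemisinin (0.29 uM) and DMSO wells defined the normalization range.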

The subject of another assay is W2. The assay is described as above. Particulars: P. falciparum in erythrocytes, SYBR Green DNA, 72 h; series mostly up to 28.7 µM. In outline:
as §1

In assay [14] the target is Cytochrome P450 3A4 (Homo sapiens) (UniProt P08684). The experiment in a line: qHTS Assay for Inhibitors and Substrates of Cytochrome P450 3A4 (AID 884; active = well fitted curve in the direction sought with a large enough effect; an effect the other way counts as inactive or inconclusive; note: potency is the fitted concentration of half-maximal effect; nearly all actives have a fitted effect of over 50% in size). Particulars: recombinant CYP3A4, Luciferin-PPXE luminescence; series mostly up to 57.1 µM. In outline:
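Luminescent readout of luciferin produced by CYP3A4 (20 nM) dealkylation of Luciferin-PPXE, 25 uM (its KM). NADPH-driven reaction ran 60 min at RT after 10 min compound preincubation; data scaled to 57 uM ketoconazole as 100% inhibition.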

For assay [15] the target is unchanged. The experiment in a line: qHTS Assay for Activators of Cytochrome P450 3A4 (AID 885; active = well fitted curve in the direction sought with a large enough effect; an effect the other way counts as inactive or inconclusive; note: nearly all actives have a fitted effect of over 65% in size). Particulars: recombinant CYP3A4, Luciferin-PPXE luminescence, 60 min; series mostly up to 11.4 µM. Put shortly: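 Using 20nM recombinant human CYP3A4 in potassium phosphate (200mM), substrate Luciferin-PPXE at 25uM, luminescent luciferin detection followed a 60-min RT NADPH reaction; data scaled to 57 uM ketoconazole.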

Sequence of Cytochrome P450 2D6 (Homo sapiens) (P10635 whole entry, looked up): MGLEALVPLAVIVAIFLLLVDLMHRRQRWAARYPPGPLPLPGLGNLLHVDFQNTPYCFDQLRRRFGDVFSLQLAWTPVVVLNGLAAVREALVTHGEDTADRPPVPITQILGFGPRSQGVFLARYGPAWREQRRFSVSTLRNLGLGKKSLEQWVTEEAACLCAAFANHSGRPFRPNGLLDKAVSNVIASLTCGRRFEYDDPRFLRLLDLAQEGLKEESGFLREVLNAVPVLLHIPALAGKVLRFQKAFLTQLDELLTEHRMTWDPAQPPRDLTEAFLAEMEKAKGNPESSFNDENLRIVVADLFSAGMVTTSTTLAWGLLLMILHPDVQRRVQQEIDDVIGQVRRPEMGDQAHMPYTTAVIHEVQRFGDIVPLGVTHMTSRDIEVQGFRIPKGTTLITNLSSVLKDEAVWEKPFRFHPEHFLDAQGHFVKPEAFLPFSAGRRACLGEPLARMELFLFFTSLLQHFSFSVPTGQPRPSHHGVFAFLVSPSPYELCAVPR
Sequence of Cytochrome P450 1A2 (Homo sapiens) (P05177 whole entry, looked up): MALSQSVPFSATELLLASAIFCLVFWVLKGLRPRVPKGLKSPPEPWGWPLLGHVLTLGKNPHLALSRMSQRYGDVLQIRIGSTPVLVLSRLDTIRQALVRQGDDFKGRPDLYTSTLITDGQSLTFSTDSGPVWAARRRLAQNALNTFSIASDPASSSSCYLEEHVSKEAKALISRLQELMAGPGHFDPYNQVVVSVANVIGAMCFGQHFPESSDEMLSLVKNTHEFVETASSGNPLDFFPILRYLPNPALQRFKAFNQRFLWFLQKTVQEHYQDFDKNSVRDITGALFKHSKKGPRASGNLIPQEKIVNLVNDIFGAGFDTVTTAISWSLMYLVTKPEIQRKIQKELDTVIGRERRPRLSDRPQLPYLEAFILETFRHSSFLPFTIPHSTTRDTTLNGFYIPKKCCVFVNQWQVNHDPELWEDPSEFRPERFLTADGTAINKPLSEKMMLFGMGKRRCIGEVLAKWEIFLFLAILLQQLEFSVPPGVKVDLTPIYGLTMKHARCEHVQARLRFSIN
Sequence of Cytochrome P450 2C19 (Homo sapiens) (P33261 whole entry, looked up): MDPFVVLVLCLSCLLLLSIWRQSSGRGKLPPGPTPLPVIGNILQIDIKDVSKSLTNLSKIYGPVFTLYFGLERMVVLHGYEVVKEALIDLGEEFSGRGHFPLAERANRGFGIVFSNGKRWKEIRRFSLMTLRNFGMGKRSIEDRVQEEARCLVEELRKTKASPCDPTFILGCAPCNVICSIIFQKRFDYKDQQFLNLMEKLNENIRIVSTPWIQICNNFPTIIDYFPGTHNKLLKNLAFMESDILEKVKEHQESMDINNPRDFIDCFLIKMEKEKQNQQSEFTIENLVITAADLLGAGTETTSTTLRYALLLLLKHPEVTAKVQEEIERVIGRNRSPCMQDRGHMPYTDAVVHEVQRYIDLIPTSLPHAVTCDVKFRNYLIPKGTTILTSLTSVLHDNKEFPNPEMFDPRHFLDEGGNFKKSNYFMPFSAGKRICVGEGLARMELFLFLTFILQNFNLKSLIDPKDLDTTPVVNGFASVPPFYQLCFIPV
Sequence of Lysosomal acid glucosylceramidase (Homo sapiens) (P04062 whole entry, looked up): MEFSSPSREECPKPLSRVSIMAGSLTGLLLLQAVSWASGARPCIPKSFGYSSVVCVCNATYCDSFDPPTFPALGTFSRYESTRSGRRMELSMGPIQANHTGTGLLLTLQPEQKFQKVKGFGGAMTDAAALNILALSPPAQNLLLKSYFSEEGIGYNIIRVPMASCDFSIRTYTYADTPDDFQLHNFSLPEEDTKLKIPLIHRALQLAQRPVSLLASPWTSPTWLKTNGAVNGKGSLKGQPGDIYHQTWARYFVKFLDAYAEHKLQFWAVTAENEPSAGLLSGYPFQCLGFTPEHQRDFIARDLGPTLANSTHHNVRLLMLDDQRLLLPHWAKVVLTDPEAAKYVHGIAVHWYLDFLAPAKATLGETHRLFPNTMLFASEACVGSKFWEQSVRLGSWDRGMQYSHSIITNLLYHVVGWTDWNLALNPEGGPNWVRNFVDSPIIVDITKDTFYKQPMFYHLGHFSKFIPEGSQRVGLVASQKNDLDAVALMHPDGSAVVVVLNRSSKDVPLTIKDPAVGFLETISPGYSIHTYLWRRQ
Sequence of Cytochrome P450 3A4 (Homo sapiens) (P08684 whole entry, looked up): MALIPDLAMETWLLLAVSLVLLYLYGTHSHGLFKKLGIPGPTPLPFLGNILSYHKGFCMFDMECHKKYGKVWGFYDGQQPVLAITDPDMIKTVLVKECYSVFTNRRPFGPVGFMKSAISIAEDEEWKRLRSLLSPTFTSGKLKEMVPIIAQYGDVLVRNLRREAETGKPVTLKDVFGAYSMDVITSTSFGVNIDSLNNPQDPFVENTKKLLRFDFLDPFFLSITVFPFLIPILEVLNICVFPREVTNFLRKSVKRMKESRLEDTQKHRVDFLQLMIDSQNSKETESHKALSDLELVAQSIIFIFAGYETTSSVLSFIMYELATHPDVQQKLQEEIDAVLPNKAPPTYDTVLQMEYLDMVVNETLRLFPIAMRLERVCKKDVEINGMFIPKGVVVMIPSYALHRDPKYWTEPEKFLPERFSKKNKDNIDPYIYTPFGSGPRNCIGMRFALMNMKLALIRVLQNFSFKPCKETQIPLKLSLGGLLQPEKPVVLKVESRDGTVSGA
Sequence of ATP-dependent 6-phosphofructokinase (Trypanosoma brucei brucei) (O15648 whole entry, looked up): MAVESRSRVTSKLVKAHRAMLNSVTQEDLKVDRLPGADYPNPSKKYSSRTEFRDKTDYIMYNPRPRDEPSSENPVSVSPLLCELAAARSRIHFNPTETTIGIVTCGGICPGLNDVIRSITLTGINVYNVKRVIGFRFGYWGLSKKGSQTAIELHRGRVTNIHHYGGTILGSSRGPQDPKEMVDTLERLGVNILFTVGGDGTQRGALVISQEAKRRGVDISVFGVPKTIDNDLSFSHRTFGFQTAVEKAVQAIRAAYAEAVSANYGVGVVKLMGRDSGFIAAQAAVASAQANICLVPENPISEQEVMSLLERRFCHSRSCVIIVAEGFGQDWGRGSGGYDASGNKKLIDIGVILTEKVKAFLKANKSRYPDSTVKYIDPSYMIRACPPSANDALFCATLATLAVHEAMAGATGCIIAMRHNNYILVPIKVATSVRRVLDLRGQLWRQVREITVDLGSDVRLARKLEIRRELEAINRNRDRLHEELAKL

In the case of `Clc1ccc2c(c1)N(CCCN1CCCC13CCCCC3)c1ccccc1S2`, the Potency in [1] was > 11.4 µM; in [5], > 46 µM; in [6], > 9.22 µM; in assay [9], 0.0079 µM (active). Also, the activity change, negative = inhibition in assay [2] is 19%; in [3], -6.2% [at 2.29 µM]. Also, the activity, negative = inhibition in [4] was 11.1%. Also, the Potency entry in assay [7] and in assay [8] was “inactive” each time.
Take `CCN(Cc1cc(Cl)cc(C)c1O)Cc1c(O)ccc2ccccc12`: the Potency was > 11.4 µM in assay [1]; 1 µM (active) in assay [3]; > 46 µM in [5]; > 9.22 µM in assay [6]; 1.26 µM (active) in [9]; 1.26 µM (active) in assay [10]. In [2], the activity change, negative = inhibition was -8.15%. In assay [4], the activity, negative = inhibition was 1.25%. Moreover, the Potency entry in [7] and in assay [8] was “inactive” in each case.
Take `Cc1ccc2ccccc2c1CSc1nc(N)nc2c1ncn2CC(C)C`: the Potency is > 11.4 µM in [1]; > 46 µM in [5]; > 9.22 µM in assay [6]; 3.98 µM (active) in assay [9]; 3.98 µM (active) in assay [10]. Besides, the results for the activity change, negative = inhibition in [2] and in [3] were -11.7% and -20.8% [at 2.29 µM], respectively. Also, in assay [4], the activity, negative = inhibition is -19.8%. For the same compound, the Potency result in assay [7] and in [8] was “inactive” each time.
Turning to `CN(C)CCCc1c2ccccc2nc2ccc(Cl)cc12`, the Potency in [1] is > 11.4 µM; in assay [3], 3.98 µM (active); in assay [5], > 46 µM; in [6], > 9.22 µM; in assay [9], 1.58 µM (active). Moreover, in [2], the activity change, negative = inhibition is 14.2%. In assay [4], the activity, negative = inhibition is 18.2%. In addition, the Potency result in assay [7] and in [8] was “inactive” each time.
As for `COc1ccc(Oc2ncc3nc(C)c(=O)n(Cc4ccc(F)cc4)c3n2)cc1`, the Potency is > 11.4 µM in assay [1], > 9.22 µM in assay [5] and > 46 µM in assay [6]. Further, the activity change, negative = inhibition was -26.5% in assay [2] and -3.9% in [11]. Besides, the activity, negative = inhibition in assay [4] was -12.2%. Moreover, the Potency result in assay [7] is “inactive”.
On to `Cc1onc(-c2c(F)cccc2Cl)c1C(=O)N[C@@H]1C(=O)N2[C@H]1SC(C)(C)[C@H]2C(=O)O`, for which the figures for the Potency in [1], in [5] and in assay [6] were > 11.4 µM, > 46 µM and > 9.22 µM, respectively. Further, the activity change, negative = inhibition in assay [2] is -24%; in [11], 13.8%. Also, the activity, negative = inhibition is 5.59% in assay [4], 1.43% in assay [13] (parasite line A) and 6.57% in assay [13] (parasite line B). The Potency entry (in assay [7]; in assay [8]; in the assay on W2) was “inactive” in each case. In [12], the call was inactive.
With `O=C=Nc1ccc(Cc2ccc(N=C=O)cc2)cc1` (tested in a mixture with another compound), the Potency in [1] is > 11.4 µM; in assay [3], 5.01 µM (active). Besides, in assay [2], the activity change, negative = inhibition was -8.4%. Besides, the activity, negative = inhibition in assay [4] is -1.09%. Besides, the Potency entry in assay [7] and in assay [8] was “inactive” each time.
`CC(C)Cn1cnc2c(SCc3ccc(Cl)cc3Cl)nc(N)nc21`: the Potency was > 11.4 µM in [1]; 1.26 µM (active) in assay [3]; > 46 µM in [5]; > 9.22 µM in assay [6]; 3.98 µM (active) in assay [14]; 2 µM (active) in assay [10]. Further, the activity change, negative = inhibition in assay [2] was -27.8%. For the same compound, the Potency entry in assay [7], in assay [8] and in assay [15] was “inactive” each time.

(Values after PubChem BioAssay (NCATS).)
